Tests used:
[1] = biological target: T1, Aspartate--tRNA(Asp/Asn) ligase (Mycobacterium tuberculosis (strain ATCC 25618 / H37Rv)) (UniProt P9WFW3); experiment: Assay for Asp RNA synthetase-1 from Mycobacterium tuberculosis; assay type: functional; set-up: scale not given: direction of the effect not stated beside the values; conditions: 30 µM; also: in the data most compounds retested in dose-response had high values
T1 sequence (whole entry): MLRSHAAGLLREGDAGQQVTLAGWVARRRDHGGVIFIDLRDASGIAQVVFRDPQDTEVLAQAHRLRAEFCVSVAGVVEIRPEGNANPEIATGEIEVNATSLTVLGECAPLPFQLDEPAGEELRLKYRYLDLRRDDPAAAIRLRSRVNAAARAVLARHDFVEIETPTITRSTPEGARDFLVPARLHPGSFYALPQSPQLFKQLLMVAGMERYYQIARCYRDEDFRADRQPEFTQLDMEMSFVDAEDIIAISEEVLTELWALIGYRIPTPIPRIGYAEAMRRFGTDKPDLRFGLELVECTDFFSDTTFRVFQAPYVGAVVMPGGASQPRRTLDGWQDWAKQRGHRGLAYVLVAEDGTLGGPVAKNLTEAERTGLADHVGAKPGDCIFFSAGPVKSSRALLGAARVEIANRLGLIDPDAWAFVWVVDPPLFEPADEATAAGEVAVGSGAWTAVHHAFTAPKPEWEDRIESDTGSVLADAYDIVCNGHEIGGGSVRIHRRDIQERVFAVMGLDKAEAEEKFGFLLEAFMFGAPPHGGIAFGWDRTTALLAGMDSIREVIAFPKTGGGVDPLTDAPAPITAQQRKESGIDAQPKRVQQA

[2] = biological target: Shiga toxin 2 (Escherichia coli O157:H7) (UniProt P09385+P09386); experiment: E. coli 0.157:H7 Shiga Toxin SOP - stx2 screening assay; assay type: functional; set-up: scale not given: direction of the effect not stated beside the values; conditions: 30 µM

SMILES	Percent Effect [1] [%]	Percent Effect [2] [%]
Cc1ccc(-c2nc(CN3CCCC(Cn4cncn4)C3)no2)cc1 (stereo unspecified)	1.64	-11.2
Cn1cc(CCNC(=O)NCc2nnc3n2CCC3)cn1	-2	5.89
CCn1cc(CN2CCCN(C(=O)c3sccc3C#N)CC2)cn1	0.257	-4.04
Cn1cccc1C(=O)N1CCn2cc(CNC(=O)CC3CC3)nc2C1	-0.0735	-50.9
CN(C)S(=O)(=O)c1ccc(CN2CCCC2c2ccccc2)o1 (stereo unspecified)	4.24	-1.81
Cc1ccc(F)cc1S(=O)(=O)NCc1cccnc1N(C)C	4.75	-16.9
Cc1cc(C)nc(N2CCN(C(=O)c3cc(Cl)c[nH]3)CC2)n1	1.48	-6.42
COCCn1ccc2cc(NC(C)=O)ccc21	-5.18	-9.31
CN(Cc1ccccc1)CC(O)Cn1cnc2ccccc2c1=O (stereo unspecified)	-0.611	-4.12
O=c1c2ccccc2nc2n1CCN(Cc1cccs1)CC2	1.35	12
CCCN(CC(=O)NC)C(=O)c1ccc(-c2ccsc2)nc1C	-3.29	-2.59
CC(=O)N1CCCN(C(=O)NCc2ccccn2)CC1	3.93	16.9
CCOCCCn1c(NC(=O)c2cnn(C)c2)nc2ccccc21	-2.49	22.6
O=C(NCC1CCOC1)c1ccc(OCC(F)(F)F)nc1 (stereo unspecified)	-2.12	-17.6
COc1ccnc(N2CCN(C(=O)CCc3nccs3)CC2)n1	-1.19	-2.92
c1cncc(OCc2noc3c2CN(Cc2ccoc2)CC3)c1	2.82	-31.1
CC(CNCc1ccncc1)Oc1ccccn1 (stereo unspecified)	-2.38	-57
Fc1ccc(-c2n[nH]cc2-c2ccnc(NCCN3CCCC3)n2)cc1	8.63	-50.2
